This is one part of a sample in which hits are shown more often than they occur.
DUSP3 inh: VHR1 phosphatase inhibitors, primary screen, biochemical, colorimetric, HTS. AID 1992, 2009. inhibition, % at 20 µM. recombinant VHR phosphatase, colorimetric substrate read-out. Dual specificity protein phosphatase 3 (Homo sapiens), P51452. 0.7% of 50,000 active; in the data active = inhibition above about 60%
Target sequence (P51452 whole entry, looked up): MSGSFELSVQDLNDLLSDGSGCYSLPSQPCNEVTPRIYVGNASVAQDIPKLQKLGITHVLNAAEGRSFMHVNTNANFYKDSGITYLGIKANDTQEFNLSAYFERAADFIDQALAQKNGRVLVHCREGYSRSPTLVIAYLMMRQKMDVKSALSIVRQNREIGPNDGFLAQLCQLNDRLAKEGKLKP
Each line names hits and unclear results; the compound was inactive in the other large screens.

Cc1nc2cc(-c3cccc(Cl)c3)nn2c(C)c1Cl	none
O=C1/C(=C\c2ccc(-c3cccc(Cl)c3)o2)SC(=S)N1CCS(=O)(=O)O	DUSP3 inh 91
O=C1NC(=S)N(c2cccc(Cl)c2)C(=O)/C1=C\C=C\c1ccccc1[N+](=O)[O-]	DUSP3 inh 88
O=C(O)CN1C(=O)/C(=C/c2c(Cl)cccc2Cl)SC1=S	none
O=C(CC(Nc1ccc([N+](=O)[O-])cc1)c1ccc(Br)cc1)c1ccc(Cl)cc1 (stereo not given)	none
Cc1cccc(OC(=O)COc2ccc(Cl)cc2Cl)c1	none
CCOc1cccc(C2CC(=O)Nc3c2cc(Br)c2ccccc32)c1 (stereo not given)	none
Cc1ccccc1NC(=O)CSc1ccc(Cl)cc1Cl	none
CC1(C)c2ssc(=S)c2-c2ccccc2N1C(=O)CN1CCOCC1	DUSP3 inh 97.3
CCOC(=O)c1c(-c2ccccc2)nn(-c2ccccc2)c1C	none
Cc1ccc(/C=N/N=C2\NC(=O)C(C)S2)cc1 (stereo not given)	none
CN1C(=O)/C(=C/c2ccc(-c3ccc([N+](=O)[O-])cc3)o2)SC1=S	none
Fc1ccc(NC(=S)NCCC(c2ccccc2)c2ccccc2)cc1	none
COC(=O)c1ccc(C2Nc3cc(C)c(C)cc3NC3=C2C(=O)CC(C)(C)C3)cc1 (stereo not given)	none
CSc1nc2c(c(=O)n1C1CCCC1)C1(CCCCC1)Cc1ccccc1-2	none
COc1ccccc1-c1nnc(NC(=O)c2ccc(F)cc2)s1	none
COc1ccccc1NC(=O)c1c(NC(=O)C(C)(C)C)sc2c1CCCC2	none
Cc1c(C(=O)NCCO)c(-c2ccccc2)nn1-c1ccccc1	none
O=C1NC(=S)N(c2ccc(Cl)cc2)C(=O)/C1=C/C=C/c1ccccc1	none
COC(=O)c1cccc(Nc2ncnc3ccc(Br)cc23)c1	none
CCOc1ccc(C(=O)Nc2cc(=O)n(C)c(=O)n2C)cc1	none
COc1ccc(-c2csc(-c3nc(-c4ccc(OC)c(OC)c4)cs3)n2)cc1OC	none
CN(C)c1cccc(NC(=O)c2ccccc2-c2ccccc2)c1	none
CCOc1cc(C2Nc3cc(C)c(C)cc3NC3=C2C(=O)CC(C)(C)C3)cc([N+](=O)[O-])c1O (stereo not given)	DUSP3 inh 118
Cc1cccc(NC(=O)c2c(NC(=O)C(C)(C)C)sc3c2CCCC3)c1	DUSP3 inh 88
CCOC(=O)c1sc(NC(=O)c2ccc(C)c([N+](=O)[O-])c2)c(C(=O)OCC)c1C	none
N#CC(C#N)=Cc1ccc(-c2ccc(Cl)c(C(=O)O)c2)o1	none
CC1=CC(C)(C)N(C(=O)c2ccc(F)cc2)c2ccc(OC(=O)c3ccc([N+](=O)[O-])cc3)cc21	none
O=C(Nc1ccc(OCc2ccccc2)cc1)Nc1cccc(Cl)c1	none
CCOc1ccc(-c2csc(-c3cc4cc([N+](=O)[O-])ccc4oc3=O)n2)cc1	none
O=c1[nH]c(/C=C/c2ccccc2)c([N+](=O)[O-])c(=O)[nH]1	none
CCOC(=O)c1c(NC(=O)c2cccc(OC)c2)sc(C(=O)Nc2ccccc2OC)c1C	none
CCN1C(=O)/C(=C\c2ccc(-c3ccc(F)cc3)o2)SC1=S	none
COc1cccc(-n2c(/C=C/c3c(C)[nH]c4ccccc34)nc3ccccc3c2=O)c1	DUSP3 inh 76
O=C(Nc1ccccc1)c1ccccc1NC(=O)C(c1ccccc1)c1ccccc1	none
C=CCN1C(=O)/C(=C\c2ccc(C)o2)C(=O)NC1=S	none
O=C(COc1ccc(Cl)cc1Cl)NCc1ccncc1	none
O=c1[nH]c(=S)n(-c2ccc(Cl)c(Cl)c2)c(O)c1/C=C1/C=Nc2ccccc21	none
O=C(NCc1ccccc1)c1nn2c(c1Br)NC(c1cccs1)CC2C(F)(F)F (stereo not given)	none
C(=N\n1cnnc1)/c1cccc(OCCOc2ccc(C3CCCCC3)cc2)c1	DUSP3 inh 104
CCOc1cc(/C=N/n2cnnc2)ccc1OCCOc1cccc(C)c1	none
O=C(COc1ccc(Cl)cc1Cl)Nc1ccc(O)c(-c2nc3ccccc3s2)c1	none
COc1cc(/C=N/O)ccc1OCc1ccc(Cl)cc1	DUSP3 inh 104.7
Cc1nc2cc(-c3cccc(F)c3)nn2c(C)c1Cl	none
COC(=O)c1ccc(/C=C2\SC(=S)N(c3cccc(C)c3C)C2=O)cc1	none
CSCCC(N=C1NC(C)(C)Cc2c1ccc1ccccc21)C(=O)O (stereo not given)	none
Cc1ccc(C(=O)Nc2cc(-c3cccc(C)c3)[nH]n2)cc1	none
CCOC(=O)c1[nH]nc2c1C(=O)N(c1ccc(OC)c(Br)c1)C2=O	none
NC1=NC(=O)/C(=C\c2ccc(-c3cccc(C(=O)O)c3)o2)S1	none
Cc1cc(Br)c(-c2ccc(/C=C3/NC(=S)NC3=O)o2)cc1C	DUSP3 inh 91.1
COC(=O)CN1C(=O)/C(=C\c2ccc(Cl)cc2)SC1=S	none
Cc1c(OCC(=O)c2ccccc2)ccc2c(-c3ccccc3)cc(=O)oc12	none
CC1(C)CC(NC(=O)CCc2ccccc2)CC(C)(C)N1	none
O=C(NNS(=O)(=O)c1cccc([N+](=O)[O-])c1)c1ccccc1O	none
CCOC(=O)c1c(C)nc2c(c1C)/C(=N/O)CC(C)(C)C2	none
Cc1ccc(NC(=O)c2cccc(F)c2)cc1C	none
CCOC(=O)c1c(NC(=O)C2C3CCC(O3)C2C(=O)O)sc2c1CCC(CC)C2 (stereo not given)	none
CCOC(=O)Oc1ccc2c(=O)c(Oc3ccccc3Br)coc2c1	none
Cc1cc2c(nc3s/c(=C/c4ccccc4)c(=O)n32)c(Br)c1C	DUSP3 inh 99
Cc1ccc(/C=C2\SC(=S)N(CC(C)C)C2=O)o1	DUSP3 inh 87
CC(=O)Nc1nonc1-c1nc2ccccc2n1Cc1ccccc1	none
Cc1ccc(C)n1-c1ccc(Cl)cc1C(=O)O	DUSP3 inh 85
CCOC(=O)c1ccc(N2NC(=O)/C(=C/c3cc(Br)ccc3O)C2=O)cc1	none
O=C(Nc1ccccc1F)C1(c2ccccc2)CC1(Cl)Cl (stereo not given)	none
Cc1ccc(C(=O)NCCOc2ccc(Cl)cc2)cc1	none
CC1=C(C(=O)OC(C)C)C(c2ccc(F)c(Br)c2)CC(=O)N1 (stereo not given)	DUSP3 inh 118
O=C(COc1ccc(Cl)cc1Cl)OCc1ccccc1	none
CC1=C(C(=O)OC(C)C)C(c2cc(Br)ccc2F)CC(=O)N1 (stereo not given)	DUSP3 inh 102
COc1cc(/C=c2/sc3nc4c(Br)c(C)c(C)cc4n3c2=O)ccc1OCC(=O)O	none
Cc1nc(N)sc1-c1csc(Nc2ccc(S(N)(=O)=O)cc2)n1	none
O=C(/C=C/c1ccco1)Nc1ccc(-c2nc3ccccc3s2)c(O)c1	DUSP3 inh 75
Cc1nc2cc(-c3ccccc3)nn2c(C)c1C	DUSP3 inh 117
O=C(CSc1nnc(-c2ccncc2)n1-c1ccccc1)NCc1ccco1	none
OCc1nc2ccccc2n1Cc1ccc2ccccc2c1	none
CCNC(=S)Nc1ccccc1Cl	none
N#Cc1c(NC(=O)c2ccc(C(=O)O)cc2C(=O)O)sc2c1CCCC2	none
N#Cc1c2n(c3c(=O)n(Cc4ccc(Cl)cc4)cnc13)CCCC2	none
Cc1ccc(C(=O)/C(=C\c2ccc(F)cc2)c2nc3ccccc3o2)cc1	none
COc1ccc(/C=C2\SC(=O)N(CCC(=O)Nc3ccccc3C)C2=O)cc1OC	none
Cc1c(CCNC(=O)c2ccccc2F)c2ccccc2n1Cc1ccccc1	none
C=CCN1C(=O)/C(=C\c2ccc(-c3ccc(C)cc3Br)o2)C(=O)NC1=S	DUSP3 inh 87.8
Cc1cc(C(=O)O)ccc1-n1c(C)ccc1C	none
